Assay outcomes as filed in PubChem BioAssay.
The full list was thinned out, with hits kept by preference.
CBX7 AlphaScr – CBX7 chromodomain binding inhibitors, primary screen, biochemical, AlphaScreen | AlphaScreen His6-CBX7 / biotin-H3K27me3 peptide binding; hits give low values | normalised signal (fraction of DMSO) (test concentration not listed) | 66,000 tested, 1.1% active; in the data active = normalised signal below about 0.5
Target sequence (O95931 whole entry, looked up): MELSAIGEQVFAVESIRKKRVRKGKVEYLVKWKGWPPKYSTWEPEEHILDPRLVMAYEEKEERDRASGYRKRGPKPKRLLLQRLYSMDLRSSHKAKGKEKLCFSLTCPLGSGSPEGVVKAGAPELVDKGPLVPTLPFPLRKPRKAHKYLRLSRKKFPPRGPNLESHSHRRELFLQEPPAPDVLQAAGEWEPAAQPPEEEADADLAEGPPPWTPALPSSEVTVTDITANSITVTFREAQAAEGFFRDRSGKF
* hit, by the source's call; ! = not active in a repeat.

SMILES	CBX7 AlphaScr
N#Cc1nc(COc2cccc(Cl)c2)oc1N1CCCCC1	0.5
Cc1ccc(-n2ncc(C(=O)Nc3ccccc3Br)c2C2CCNCC2)cc1	0.98
Cc1ccc(C)c(-c2csc(Nc3ccc(S(=O)(=O)Nc4cc(C)on4)cc3)n2)c1	0.9
CCc1nnc(NC(=O)c2ccc(S(=O)(=O)N3CC(C)OC(C)C3)cc2)o1 (stereo unspecified)	0.67
COc1ccc(Cl)cc1C(=O)N(Cc1nc(-c2ccc(C)cc2)no1)C(C)C	1
COc1ccc(Nc2cc(C(=O)N3CCCC3)c3ccccc3n2)cc1	0.95
COc1ccc(N2C(=O)c3nccnc3C2=O)cc1Cl	1
Cc1ccccc1Oc1cc([N+](=O)[O-])cc2c1C(=O)Nc1cc(Cl)ccc1O2	0.084*
O=C(Nc1nc(-c2ccccn2)cs1)c1ccc(S(=O)(=O)N2CCCCC2)cc1	0*
CCN(CC)c1ccc(NC2c3ccccc3C(=O)N2c2ccc(Cl)cn2)c(C)c1 (stereo unspecified)	0.065*
CC(C)(C)NC(=O)CN1C(=O)CSc2ccc(S(=O)(=O)N3CCCCC3)cc21	0.99
O=C(Cn1cnc2c(nnn2Cc2ccccc2F)c1=O)NCc1ccccc1Cl	1
Cc1c(NC(=O)c2ncn[nH]2)cccc1-c1nc2ccccc2s1	0.18*
O=C(NCCCn1ccnc1)c1cc(-c2ccc(Cl)c(Cl)c2)on1	0.89
CCOC(=O)c1cnc2ccc(C)cc2c1Nc1cccc(C)c1	0.99
COCCNC(=O)CCCn1ncc2ccccc21	1
CCOc1ccc(Nc2nc(-c3ccc(Cl)c(Cl)c3)cs2)cc1	0.82
Cc1cc(C)n(-c2nc3ccccc3nc2Nc2ccc(C(C)C)cc2)n1	2.8
O=C(Nc1nc(-c2ccccn2)cs1)c1ccc(Oc2ccccc2)cc1	0.12*
CC(NS(=O)(=O)c1ccc(F)cc1)C(c1cccs1)N1CCN(C)CC1 (stereo unspecified)	1
Cc1c2cnn(CC(=O)NCc3cccnc3)c(=O)c2c(C)n1Cc1ccccc1	0.79
Cc1cccc(-c2cc(C(=O)NCc3ccc(S(N)(=O)=O)cc3)c3ccccc3n2)c1	1.1
Oc1ccccc1-c1nc(-c2ccccc2)c(-c2ccc(F)cc2)[nH]1	0.58
O=C1CN(C(=O)COc2ccccc2)C(c2ccccc2)c2cc(Cl)ccc2N1 (stereo unspecified)	0.76
CCc1ccc(CNC(=O)CCc2cn(Cc3ccccc3)c3ccccc23)cc1	0.97
SMILES	CBX7 AlphaScr
CCCS(=O)(=O)N1CCCC(C(=O)NCCc2ccc(C)cc2)C1 (stereo unspecified)	1
COc1ccccc1-c1cc2nc(C)c(CCC(=O)NC(C)c3cccs3)c(C)n2n1 (stereo unspecified)	1
Cc1cc(OCC(O)CN2CCN(c3ccccn3)CC2)ccc1Cl (stereo unspecified)	1.1
O=C(NC1CC1)c1ccc2c(c1)N(Cc1ccccc1F)C(=O)CS2	1.1
Cc1ccc(NC(=O)C(NS(=O)(=O)c2cccs2)C(C)C)cc1 (stereo unspecified)	1
CC(NC(=O)C(=O)NCc1cccnc1)C(c1cccs1)N1CCN(c2ccc(F)cc2)CC1 (stereo unspecified)	0.93
CCOC(=O)c1cnc2c(C)cc(Cl)cc2c1Nc1ccc(N2CCOCC2)cc1	0.26*
COc1ccc(CCNC(=O)CCc2nc(-c3ccc(C)cc3)no2)cc1OC	1.1
CCOC(=O)c1cnc2c(C(F)(F)F)cccc2c1Nc1ccc(NC(C)=O)cc1	0.86
COc1ccccc1Nc1nc(-c2ccccc2Cl)nc2ccccc12	1.3
O=C(O)c1cccc(Nc2nc(-c3ccccc3)cs2)c1	1
O=C(CC(C(=O)N1CCc2ccccc21)n1ccnc1)NC1CC1 (stereo unspecified)	1
COc1ccc(CNCCC(c2ccc3c(c2)OCO3)c2ccccc2OC)cc1OC (stereo unspecified)	1.4
Cc1cc(=O)oc2c(CN3CCCC3)c(O)ccc12	1.1
O=C(c1ccc2c(c1)N(Cc1ccccc1)CCS2)N1CCN(Cc2ccccc2)CC1	0.37*
COc1cc(Nc2cc(C)nc3ncnn23)c(C(=O)O)cc1OC	1
Cc1ccc(Cl)c(OCC(O)Cn2cnc3ccccc32)c1 (stereo unspecified)	0.68
Cc1ccc(C)c(-c2csc(Nc3ccc(C)c(Cl)c3)n2)c1	0.37*!
CC1CCN(S(=O)(=O)c2ccc(NC(=O)c3ccc(C(C)(C)C)cc3)cc2)CC1	1.1
COc1ccccc1Nc1cc(C)nc2c(OC)cccc12	0.77
COc1ccc(C)cc1S(=O)(=O)NCCc1c(C)[nH]c2ccccc12	0.87
CCCCC(=O)Nc1cccc(-c2csc(-c3ccccc3)n2)c1	1.1
COC(=O)c1c(NC(=O)COc2cc(C)c(Cl)c(C)c2)sc(C)c1C	1.1
Cc1ccc(Nc2nc(-c3c(C)nc4ccccn34)cs2)cc1	0.9
Oc1cccc(Nc2nc(-c3ccccn3)cs2)c1	0.19*
SMILES	CBX7 AlphaScr
CCOc1ccc2nc(N3CCCC(C(=O)NCCCN4CCN(C)CC4)C3)sc2c1 (stereo unspecified)	0.44*
Cc1ccn2c(Nc3ccccc3C)c(-c3ccccn3)nc2c1	0.0084*
COc1cc(-c2nc(-c3ccccc3)c(-c3ccccc3)[nH]2)ccc1O	1.1
CCCOc1ccc(N2C(=O)CC(N3CCC(C(=O)O)CC3)C2=O)cc1 (stereo unspecified)	1.1
CC(C)(C#CCN1CCOCC1)OCCOCc1ccccc1	0.94
CCOc1ccc2nc(N3CCCC(C(=O)N4CCN(C)CC4)C3)sc2c1 (stereo unspecified)	0.38*
CCN(CC)CC(=O)Nc1c2c(nc3c1CCC3)CCC2	1
COc1ccc(-c2csc(Nc3cccc(O)c3)n2)cc1OC	0.87
CCCCN(CC)S(=O)(=O)c1ccc(C(=O)Nc2c(C(=O)OCC)oc3ccccc23)cc1	1.1
CCN(CCCNC(=O)Cc1c(C(=O)O)[nH]c2ccc(Cl)cc12)c1ccccc1	1.3
CC1(C)CC(=O)C2=C(C1)Nc1cc3c(cc1C2c1ccc(F)cc1)OCCO3 (stereo unspecified)	1
O=C(CC(C(=O)N1CCc2ccccc21)n1ccnc1)NC(c1ccccc1)c1ccccc1 (stereo unspecified)	0.45*
COc1ccc(Oc2cc([N+](=O)[O-])cc3c2C(=O)Nc2cc(Cl)ccc2O3)cc1	0.42*
Cc1ccccc1CN1C(=O)C(O)(CC(=O)c2ccc(Cl)cc2)c2ccccc21 (stereo unspecified)	0.87
COc1ccccc1CNc1nc(-c2ccccc2F)nc2ccccc12	0.32*
CCCCn1c(CNC(=O)c2ccccc2OC)nc2ccccc21	1
CCN(CC)c1ccc(Nc2nc(-c3c(C)nc4sccn34)cs2)cc1	0.1*
CCc1nnc(NC(=O)c2ccc(C(C)(C)C)cc2)s1	0.99
Cc1ccc2c(c1)N(CCC(=O)NCc1cccnc1)C(=O)CO2	0.99
CCOc1cc2sc(N3CCC(C(=O)Nc4ccc(F)cc4F)CC3)nc2cc1Br	1.2
Cc1cc(NS(=O)(=O)c2ccc(N3CCCC3=O)cc2)no1	1.2
COc1ccc(-c2csc(NC(=O)c3ccccc3)n2)cc1	1
CN(C)CCNC(=O)c1cc(-c2ccncc2)nc2ccccc12	1.1
CCC(=O)N1CCc2cc(S(=O)(=O)NC(C)C)ccc21	0.99
CN(C1CCCCC1)S(=O)(=O)c1ccc(C(=O)Nc2nnc(C3CC3)o2)cc1	0.028*
Clc1ccc(-c2csc(Nc3ccc4ccccc4c3)n2)cc1Cl	0.59
COc1ccccc1CN(C)CCc1ccccn1	1
